Source: PubChem BioAssay (The Scripps Research Institute Molecular Screening Center)
In the library only some 4.8% were active in any assay of this set; here they are far more common.
SMARCA2 act: activators of SMARCA2 function | MG213 cells, MMTV-luciferase reporter, dexamethasone, overnight | activation, % at 9.1 µM | 370,000 tested, 1% active | AID 652017; in the data active = activation above about 7.8%;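 also: 0% = vehicle wells and 100% = reference activator wells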
hcDAF-12 act: activators of H. contortus DAF-12 nuclear receptor. 370,000 tested, 1.4% active. HEK293 hcDAF-12 lit1-tk-luc reporter, luminescence; 0% DMSO, 100% Δ7-dafachronic acid. activation, % at 6.8 µM;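 active = activation above the mean of all tested compounds plus 3 SD, cut at about 5.5% in these data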;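 also: 100% = response to 3 µM Δ7-dafachronic acid high control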
hgDAF12 agonist: activates the H. glycines DAF-12 receptor ligand-binding domain; HEK293 GAL4-hgDAF12 UAS-luciferase reporter, agonist luminescence; normalized to butyrate control; activation, % at 6.8 µM; 370,000 tested, 1.8% active;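 active = activation above a cutoff set at the mean of all screened compounds plus 3 SD, cut at about 10% in these data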;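 also: 0% = DMSO wells and 100% = sodium butyrate wells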
DAX1 inh-1: inhibitors of DAX1 repression of SF-1 activated StAR promoter; HEK293T StAR-luciferase reporter, SF-1/DAX-1 repression relief; 370,000 tested, 1.1% active; inhibition, % at 6.8 µM;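 active = inhibition above the mean over all tested compounds plus 3 SD, cut at about 3.6% in these data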;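 also: 0% = DAX-1 cells with DMSO and 100% = cells lacking DAX-1 with DMSO; higher inhibition means more luminescence from relief of DAX-1 repression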
ssDAF12 agonist: activates DAF-12 receptor from parasite S. stercoralis. activation, % at 6.8 µM. 370,000 tested, 1% active. AID 652126. HEK293 ssDAF-12/GRIP1 lit1-tk-luc reporter, luminescence; % of 3 µM dafachronic acid response;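 active = activation above the mean over all tested compounds plus 3 SD, cut at about 0.9% in these data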;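 also: 0% = DMSO-only wells and 100% = 3 µM delta7-dafachronic acid wells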
DAX1 inh-2: inhibits human nuclear receptor DAX1; P51843; HEK293 Gal4-DAX1 luciferase reporter, luminescence; inhibition, % at 6.75 µM; 340,000 tested, 0.99% active; AID 504766;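 active = inhibition above the mean over all tested compounds plus 3 SD, cut at about 4.2% in these data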;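 also: 0% = DAX1-transfected cells with DMSO and 100% = empty-vector control cells with DMSO; inhibition shows as a rise in luminescence from relieved DAX1 repression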
SMARCA2 conf: SMARCA2 activation, confirmation screen; shares compounds with SMARCA2 act; MG213 cells, MMTV-luciferase with dexamethasone, luminescence, overnight; MG213 cells expressing E1A, Rb sequestered; DMSO wells 0%, reference activator 100%; activation, % at 9.1 µM; 3,500 tested, 30% active;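 active = activation above its plate's cutoff, the mean activation of tested wells plus 3 SD, cut at about 7.9% in these data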
VP16 Luc act: counter-screen for SMARCA2 activators: GAL4-VP16 luciferase reporter activation; shares compounds with SMARCA2 act; 3,500 tested, 41% active; HEK293 GAL4-VP16 pG5luc reporter, luciferase luminescence; scaled: DMSO wells 0%, SAHA wells 100%; activation, % at 9.1 µM;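 active = activation above the solvent-only control well mean plus 3 SD, averaged across control plates, cut at about 5.2% in these data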
LXRb hcDAF ctr: counter-screen for hcDAF-12 agonists: agonists of human LXR-beta | 3,400 tested, under 10 active | activation, % at 6.8 µM | HEK293 Gal4-LXR tk-luc reporter, luminescence, 24 h; normalized: DMSO 0%, positive control 100% | shares compounds with hcDAF-12 act | AID 743027;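 active = mean percent activation of the reporter above a cutoff set as the average over tested compounds plus their standard deviation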
Target sequence (P55055 whole entry, looked up, the tested form may be a part): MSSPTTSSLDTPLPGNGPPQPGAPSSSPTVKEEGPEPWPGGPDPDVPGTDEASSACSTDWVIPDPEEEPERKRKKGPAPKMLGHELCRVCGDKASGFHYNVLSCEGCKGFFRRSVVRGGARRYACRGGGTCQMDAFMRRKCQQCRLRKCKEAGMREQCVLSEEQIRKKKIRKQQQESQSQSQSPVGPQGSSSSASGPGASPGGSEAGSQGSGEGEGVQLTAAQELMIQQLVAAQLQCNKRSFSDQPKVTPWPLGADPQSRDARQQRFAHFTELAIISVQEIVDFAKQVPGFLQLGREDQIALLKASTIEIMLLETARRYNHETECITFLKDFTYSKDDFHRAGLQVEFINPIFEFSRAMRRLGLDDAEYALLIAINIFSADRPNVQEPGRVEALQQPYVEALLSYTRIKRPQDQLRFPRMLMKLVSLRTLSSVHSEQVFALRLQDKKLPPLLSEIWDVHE
hcDAF12 conf: confirmation of H. contortus DAF-12 agonists; 3,400 tested, 61% active; HEK293 hcDAF-12 lit1-tk-luc reporter, luminescence; % of Δ7-dafachronic acid response; shares compounds with hcDAF-12 act; activation, % at 6.8 µM;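 active = mean activation across triplicate tests above the threshold derived from the earlier primary screen, cut at about 5.5% in these data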;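 also: 0% = DMSO only wells and 100% = 3 µM Δ7-dafachronic acid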
hgDAF12 ag: hgDAF-12 agonism, confirmation assay; activation, % at 6.8 µM; shares compounds with hgDAF12 agonist; 3,300 tested, 80% active; HEK293 GAL4-hgDAF12 luciferase reporter, agonist mode; percent of butyrate response; AID 743050;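 active = mean activation over triplicate wells above the hit cutoff derived from the earlier primary screen, cut at about 11% in these data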;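 also: 0% = DMSO low control and 100% = 2 mM sodium butyrate high control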
LXRb DAF12 ctr: counter-screen for DAF-12 agonists: agonists of human LXR-beta. shares compounds with hgDAF12 agonist. HEK293 Gal4-LXR luciferase reporter, 24 h. activation, % at 6.8 µM. 3,300 tested, under 10 active;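 active = mean activation of the triplicate above a set limit carried over from the primary screen, none filed active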
Numbers without * were called inactive; / = not tested or not shown.

SMILES	SMARCA2 act	hcDAF-12 act	hgDAF12 agonist	DAX1 inh-1	ssDAF12 agonist	DAX1 inh-2	SMARCA2 conf	VP16 Luc act	hgDAF12 ag	LXRb DAF12 ctr	others
CC1(Cc2ccc(F)cc2)C(=O)Nc2ccc(-c3cccnc3)cc21 (stereo not given)	-6	-2	1	-2	-2	/	/	/	/	/
O=C(CSc1cccc[n+]1[O-])Nc1cc2c(cc1Cl)C(=O)c1ccccc1C2=O	12*	5	15*	1	1.1*	1	13*	7.3*	13*	1
O=C(NN=C1CCCC1)c1cccc(O)c1	8.9*	3	14*	3	1	1	3	1	2	0
COc1ccc2oc3cc(Cl)ccc3c(=O)c2c1	6	1	7	2	0	/	/	/	/	/
Cc1cc(C)nc(NN2C(=O)C=CC2=O)n1	/	/	/	/	/	2	/	/	/	/
COc1cc(/C=C/c2nc3ccccc3c(=O)[nH]2)ccc1O	9.0*	3	17*	3.7*	0	3	13*	12*	11*	1
O=C(N/N=C/c1cccc(OCC(=O)N2CCCC2)c1)C(=O)Nc1ccccc1F	-2	-1	-4	0	-1	-2	/	/	/	/
Cc1ccc2nc(SCC(=O)Nc3ccc4c(c3)OCO4)nc(=O)n2c1	-2	-1	1	-4	0	0	/	/	/	/
Cc1ccc(-c2cnc3ccccc3n2)cc1C	8.2*	14*	14*	3	1.5*	3	3	9.4*	20*	1	LXRb hcDAF ctr=2;hcDAF12 conf=16*
O=C(O)c1ccc(N=Nc2c(O)[nH]c3cc(Cl)ccc23)cc1	14*	5	17*	3.7*	0	6.4*	12*	14*	19*	1
Cc1cc(C(=O)NC2CCCCC2)c(C)n1-c1ccc(F)cc1	8.0*	5.8*	14*	3	-1	0	5	11*	12*	1
Cc1ccc(-n2cc(C(=O)O)c(=O)cc2C)c(C)c1	1	-2	-1	0	-2	-1	/	/	/	/
CN(CC(=O)Nc1cc(C(F)(F)F)ccc1-n1cncn1)Cc1ccccc1N1CCOCC1	3	1	4	-1	-1	0	/	/	/	/
c1ccc(C2=Nc3ccccc3NC(c3ccccc3)C2)cc1 (stereo not given)	9.7*	1	14*	3	0	3	3	7.0*	15*	0
O=c1cc(CCl)[nH]c2nc3ccccc3n12	0	-1	-2	0	0	-1	/	/	/	/
Cc1ccc(S(=O)(=O)N2CCOCC2)cc1C(=O)N1CCN(S(=O)(=O)c2cccs2)CC1	-6	-2	-2	0	-1	0	/	/	/	/
O=[N+]([O-])c1cc(CN(CCO)CCO)ccc1O	2	-2	-3	1	-2	-1	/	/	/	/
CCOc1ccc(/C=N/N(C)c2ccccc2)cc1OC	8.5*	4	14*	3	-1	3	8.1*	12*	16*	1
